The full list was thinned out, with hits kept by preference.
N-glyco inh – increase of ERlucT glycosylation luciferase signal, primary screen, N-linked glycosylation inhibitor project, D54 ERlucT cells, luminescence, set 2; D54 ERlucT glycosylation luciferase reporter, 24 h; percent of 100 nM tunicamycin response; reporter increase, % at 12.5 µM; AID 588692, 2011; actives 0.23% (n = 360,000);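 active means mean luciferase reporter signal, scaled so untreated is 0 and the glycosylation-blocking control 100, at or above a set limit in every replicate; inconclusive means mean reaches the limit but not every replicate does; inactive means mean below the limit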;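 further: luciferase carries N-glycosylation sites so blocking glycosylation raises the light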
DENV2 CPE – inhibitors of DENV2 cytopathic effect, primary screen, cell-based, plate reader, single concentration; DENV2-infected cells, cytopathic effect rescue; CPE inhibition, % at 9.99 µM; actives 1.7% (n = 350,000); AID 651640, 2012; in the data active means CPE inhibition above about 20%, passing the limit was not always enough; inconclusive means no clear call, values can overlap the other calls; tested in BHK-21 cells
PglD DTNB – C. jejuni PglD acetyltransferase inhibitors, primary screen, biochemical, DTNB colorimetric, single point; inhibition, % at 12.5 µM; purified PglD enzyme, DTNB colorimetric CoA detection; UDP-N-acetylbacillosamine N-acetyltransferase PglD (Campylobacter jejuni); AID 602405, 2012; actives 0.098% (n = 360,000); in the data active means inhibition above about 16%, passing the limit was not always enough; inconclusive means no clear call, values can overlap the other calls
Rtt109 HAT inh – inhibitors of C. albicans Rtt109/Vps75 HAT, primary screen, biochemical, ThioGlo CoA-SH fluorescence, plate reader; purified Rtt109/Vps75, 4 h; Histone acetyltransferase RTT109 (Candida albicans (strain SC5314 / ATCC MYA-2876)), …; inhibition, % at 34.9 µM; actives 0.16% (n = 330,000);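 active means inhibition of at least 50% in every replicate; inconclusive means best replicate reaches 50% inhibition but some replicates fall short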
Target sequence (Q5AAJ8 whole entry, looked up): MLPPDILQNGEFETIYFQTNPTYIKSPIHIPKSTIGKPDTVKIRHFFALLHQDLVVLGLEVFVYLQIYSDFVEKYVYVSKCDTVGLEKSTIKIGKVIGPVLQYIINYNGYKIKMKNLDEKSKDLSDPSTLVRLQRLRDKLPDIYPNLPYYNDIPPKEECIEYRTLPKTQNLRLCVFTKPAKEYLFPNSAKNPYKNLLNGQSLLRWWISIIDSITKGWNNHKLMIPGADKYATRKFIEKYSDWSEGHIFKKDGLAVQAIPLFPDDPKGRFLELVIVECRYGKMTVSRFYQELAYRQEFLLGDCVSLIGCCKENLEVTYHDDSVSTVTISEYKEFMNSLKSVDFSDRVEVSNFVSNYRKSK
Hits are given with their value; – = inactive; ? = inconclusive; · = no result given; ! = not active in a repeat.

SMILES	N-glyco inh	DENV2 CPE	PglD DTNB	Rtt109 HAT inh
C[C@H](O)[C@@H]1CN2CCc3c([nH]c4ccccc34)[C@@H]2C[C@@H]1N(C)C(=O)Nc1ccc(Br)cc1	–	–	–	·
CCCCCN=C(N)N/N=C/c1c[nH]c2ccc(OC)cc12	–	–	–	78
Cc1noc(C)c1S(=O)(=O)Nc1ccc2c(c1)CC(=O)N([C@H](C)CO)C[C@@H](C)[C@@H](CN(C)S(=O)(=O)c1cn(C)cn1)O2	·	?	–	·
C[C@@H]1CN([C@H](C)CO)C(=O)c2cc(NC(=O)Nc3ccccc3)ccc2O[C@@H](C)CCCCO[C@@H]1CN(C)C(=O)C1CCCCC1	·	71	–	·
COc1ccc(S(=O)(=O)N(C)C[C@@H]2Oc3ccc(NC(=O)Cc4ccccc4)cc3C(=O)N([C@H](C)CO)C[C@H]2C)cc1	·	–	–	·
Cc1noc(C)c1NC(=O)Nc1ccc2c(c1)C(=O)N([C@@H](C)CO)C[C@@H](C)[C@@H](CN(C)Cc1ccccc1)OCCCC[C@@H](C)O2	·	88.8	–	·
Cc1ccccc1-c1ccc([C@@H]2[C@@H](CO)N3CCCCN(C(=O)c4cccnc4)C[C@H]23)cc1	·	49.1	–	·
O=C(c1ccccn1)N1CC2(C1)[C@H](c1ccccc1)[C@H](CO)N2C(=O)CC1CC1	·	–	·	·
CCN1CCN(C(=O)C2CC(=O)N(c3ccc(Cl)cc3)C2)CC1 (stereo not drawn)	–	61.1	–	–
O=C(Nc1ccc(Cl)cc1)N(CCCN1CCOCC1)Cc1cccs1	–	25.5	–	–
COc1ccc(CC(=O)Nc2ccc(S(=O)(=O)Nc3cc(C)nc(C)n3)cc2)cc1OC	–	30	–	·
CN1C(=O)c2cc(NC(=O)Nc3ccccc3F)ccc2OC[C@H]2O[C@H](CC(=O)O)CC[C@@H]21	·	–	–	·
CCc1csc(N2[C@@H](C#N)[C@@H](c3ccccc3C3=CCCC3)[C@@H]2CO)n1	·	–	·	·
COc1ccc(C(=O)NCCc2cc3ccc(C)c(C)c3[nH]c2=O)cc1OC	–	–	·	–
CCOC(=O)c1ccc(NC(=O)O[C@H]2[C@H](OC(=O)Nc3ccc4c(c3)OCO4)[C@@H](OC(=O)Nc3ccc4c(c3)OCO4)[C@@H](OC)O[C@@H]2CO)cc1	·	–	·	·
CCCN1C[C@H](C)[C@@H](OC)CN(C)C(=O)c2cc(NC(=O)c3ccccc3)ccc2OC[C@H]1C	·	–	–	·
O=C(C[C@@H]1CC[C@@H]2[C@H](COC[C@@H](O)CN2S(=O)(=O)c2ccc(Cl)cc2)O1)NCCN1CCCC1	·	27	–	·
COc1ccc(CN2CCC(=O)N([C@H](CO)c3ccccc3)CC2)cc1	–	26	–	–
COC(=O)c1cccc(Oc2cccc(Cl)n2)c1	–	–	–	54
COc1ccc(S(=O)(=O)Nc2ccc3c(c2)C(=O)N([C@H](C)CO)C[C@@H](C)[C@@H](CN(C)C(=O)Nc2ccc(C(F)(F)F)cc2)OCCCC[C@@H](C)O3)cc1	·	52.6	–	·
CC=Cc1ccc2n(c1=O)C[C@@H]1[C@@H](CO)[C@H](C(=O)N(C)C)[C@H]2N1CC1CCCC1 (mixture of isomers)	·	–	·	·
CCN1[C@@H]2Cn3c(ccc(/C=C/c4ccccc4)c3=O)[C@H]1[C@@H](C(=O)NC1Cc3ccccc3C1)[C@@H]2CO	·	32	·	·
CCOC(=O)C(=CNc1ccc(Cl)cn1)C(=O)OCC	–	67	·	–
CCO[C@@H]1OC(C(=O)NC2CC2)=C[C@H](c2ccc(C(F)(F)F)cc2)[C@H]1CCCO	–	–	–	–
COc1ccc2c3c([nH]c2c1)[C@@H](CO)N(Cc1nccs1)CC31CN(Cc2ccncc2)C1	·	54	·	·
O=C(c1ccccc1)N1[C@@H](CO)[C@@H](c2ccccc2)C12CN(Cc1nccs1)C2	·	25	·	·
CC(=O)N[C@@H]1C[C@@H]2O[C@H](CO)CC[C@@H]2O[C@@H]1CCc1ccc(C#CC2(O)CCCC2)cc1	·	21.3	·	·
C[C@@H]1CCCCO[C@@H](CN(C)C(=O)C2CCCCC2)[C@H](C)CN([C@@H](C)CO)C(=O)c2cc(NC(=O)Nc3ccc(F)cc3)ccc2O1	·	25	–	·
O=C(Cc1cccc(NC(=O)C2CCCN(C(=O)C3CC3)C2)c1)Nc1cccc(C(=O)N2CCCCC2)c1 (stereo not drawn)	–	59	–	–

Source: PubChem BioAssay
